Assay results reported in PubChem BioAssay (Tox21).
Records with an inconclusive call do not appear. Values without a mark were called inactive. The source made the active and inactive calls. The call rests on the fitted dose curve; in most records, active means well fitted activation curve with a large enough effect in the repeat runs; inconclusive means weak or mixed curves; inactive means flat fitted curve, though single readings scatter.

assay: A CellTox Green Cytotoxicity Assay to monitor cytotoxicity in HEK293 cells - 40 hour (AID 1224871); details: CellTox Green fluorescence; series mostly up to 76.8 µM; cytotoxicity increase: at the top concentration; further: nearly all actives have a fitted effect of over 45% in size
From the text: National Center for Advancing Translational Sciences [NCATS]
NIH Chemical Genomics Center [NCGC]
U.S. Environmental Protection Agency [EPA]
National Institutes of Environmental Health Sciences [NIEHS]
National Toxicology Program [NTP]
Cell-based models are critical for drug discovery. Determining the natural cytotoxic effects resulting from test compounds is an essential research activity. A CellTox Green Cytotoxicity Assay to monitor cytotoxicity in real time of continues cell culture during 40 hours of the compound treatment was used to screen Tox21 10K library compounds in Hek293 cells. CellTox Green Cytotoxicity Assay is a nonlytic, homogeneous, biofluorescent method to measure cytotoxicity in cell culture after experimental manipulation. The assay system uses a proprietary asymmetric cyanine dye that is excluded from viable cells but preferentially stains the dead cell's DNA. […] Viable cells produce no appreciable increases in fluorescence. Therefore, the fluorescence signal produced by the binding interaction with dead cell DNA is proportional to cytotoxicity.
The mixture of Hek293 cell suspension and reagents were dispensed at 600cells/6 ul/well in 1536-well tissue culture treated black solid bottom plates using a Multidrop dispenser. After the assay plates were incubated at a 37 C/5% CO2 incubator for 5 hours, 23 nL of compounds dissolved in DMSO, positive and negative controls was transferred to the assay plate by a pintool work station. The plates were incubated at 37 C for 40 hours. The fluorescence intensity were measured at 0h, 8h, 16h, 24h, 32h and 40h time points using ViewLux plate reader during compound treatment.
On the % scale 0 is the no-effect control and ±100 the full control effect; potency means the concentration at half of the fitted maximal effect.

| Compound | cytotoxicity increase | Potency |
| --- | --- | --- |
| O=S1(=O)N=C(O)c2ccccc21 | 3.02% [at 35.3 µM] |  |
| CN(C)CC/C=C1\c2ccccc2COc2ccccc21 | 1.23% [at 35.3 µM] |  |
| CC(Cc1cccc(C(F)(F)F)c1)NCCOC(=O)c1ccccc1 (stereo not given) |  | 21.3 µM (active) |
| Cn1c(NCCN(CCO)CCCc2ccc([N+](=O)[O-])cc2)cc(=O)n(C)c1=O | 12.7% [at 35.3 µM] |  |
| NCCCN(CCO)CCO | -24% |  |
| O=c1c2ccccc2nnn1CCl | -5.46% |  |
| NCCCOCCOCCOCCCN | -11.2% |  |
| CC[C@H](C)[C@H](N)C(=O)O | 3.66% [at 35.3 µM] |  |
| COc1ccc(OC)c(OC)c1 | -3.76% |  |
| O=C1CCCCCO1 | -2.57% |  |
| CC(=O)SCc1ccco1 | -12.6% |  |
| CCN(CCO)CCCC(C)Nc1ccnc2cc(Cl)ccc12 (stereo not given) | -1.39% [at 6.97 µM] |  |
| C#CCOC(=O)[C@@H](C)Oc1ccc(Oc2ncc(Cl)cc2F)cc1 | 6.83% |  |
| C=C(C)C(=O)OCCN(C)C | -7.14% |  |
| O=C(O)Cc1sc(-c2ccccc2)nc1-c1ccc(Cl)cc1 | 7.72% [at 35.3 µM] |  |
| C1CCC2OC2C1 (stereo not given) | 16% |  |
| Cc1nc2ccccc2n1Cc1ccc(Cl)cc1 | 5.05% [at 35.3 µM] |  |
| CCCCCCCCCCCCCCCBr | 5.29% [at 35.3 µM] |  |
| CCOC(=S)SSC(=S)OCC | -4.85% |  |
| CC(C)=CCCC(C)CC=O (stereo not given) | -14.9% |  |

| Compound | cytotoxicity increase | Potency |
| --- | --- | --- |
| CC(C)NCC(O)c1cc(O)cc(O)c1 (stereo not given) | -24.3% [at 35.3 µM] |  |
| CCCCc1cc2ccccc2c(OCCN(C)C)n1 |  | 21.3 µM (active) |
| COC(Cc1ccccc1)OC | -14.4% |  |
| CC[C@H](C)[C@@H](C(=O)O)n1sc2ccccc2c1=O | -13% |  |
| CCCOc1ccc2nc(NC(=O)OC)[nH]c2c1 | -16.5% [at 35.3 µM] |  |
| NC[C@H]1O[C@H](O[C@H]2[C@H](O)[C@@H](O[C@H]3O[C@H](CO)[C@@H](O)[C@H](N)[C@H]3O)[C@H](N)C[C@@H]2N)[C@H](O)[C@@H](O)[C@@H]1O | 9.35% [at 6.97 µM] |  |
| Oc1ccc2c(c1)OCO2 | -5.35% |  |
| O=C(O)[C@@H]1[C@H]2C[C@H]3c4[nH]c5ccccc5c4CCN3C[C@@H]2CC[C@@H]1O | 3.81% [at 35.3 µM] |  |
| CCCCOCCOCCOCCOCCO | 9.21% |  |
| CN(C)CCCNCCCN | 0.23% |  |
| CCCCCCCCCO | -8.61% |  |
| CC[C@]12CCCN3CCc4c(n(c5ccccc45)C(=O)C1)[C@@H]32 | 26.2% [at 35.3 µM] |  |
| CCCC(=O)OCC | -10.5% |  |
| O=C(CC(=O)c1ccccc1)c1ccccc1 | -2.11% |  |
| N#Cc1c(F)cccc1F | -12.9% |  |
| CCN(CC)C(C)=O | -3.26% |  |
| O=C(Cl)c1c(Cl)cccc1Cl | -0.0361% |  |
| Cc1cccc(Oc2ccccc2)c1 | 44.8% |  |
| C[C@@H](C1=C(CCN(C)C)Cc2ccccc21)c1ccccn1 | 14.3% [at 35.3 µM] |  |
| CC(=O)[C@@]1(O)CC[C@H]2[C@@H]3C[C@H](C)C4=CC(=O)CC[C@]4(C)[C@H]3CC[C@@]21C | 5.01% [at 35.3 µM] |  |
